Measured values taken from PMC5540273 (PLoS ONE, 2017).

Legend:
Conditions in all cases: concentration: 1 μM, replicates: in singlicate; n = 1
TSSK3 = tested on: TSSK3
TTK = tested on: TTK
TXK = tested on: TXK
[1] = tested on: TYK2(JH1domain-catalytic)
[2] = tested on: TYK2(JH2domain-pseudokinase)
TYRO3 = tested on: TYRO3
ULK1 = tested on: ULK1
ULK2 = tested on: ULK2
ULK3 = tested on: ULK3
VEGFR2 = tested on: T1, VEGFR2
T1 construct: gene KDR
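Further: KINOMEscan kinase panel screen.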

SMILES: Cc1ccc(C(=O)NCC(N)=O)cc1-n1c(C)cc(OCc2ccc(F)cc2F)c(Br)c1=O
- %Inh (TSSK3): 0%
- %Inh (TTK): 35%
- %Inh (TXK): 21%
- %Inh [1]: 0%
- %Inh [2]: 0%
- %Inh (TYRO3): 3%
- %Inh (ULK1): 0%
- %Inh (ULK2): 0%
- %Inh (ULK3): 2%
- %Inh (VEGFR2): 0%

SMILES: COc1ccc(CNC(=O)NC2CCN(c3ccnc(Nc4ccc(OC)cc4)n3)C2)cc1 (centres unmarked) [GSK1379727]
- %Inh (TSSK3): 5%
- %Inh (TTK): 18%
- %Inh (TXK): 0%
- %Inh [1]: 37%
- %Inh [2]: 46%
- %Inh (TYRO3): 0%
- %Inh (ULK1): 0%
- %Inh (ULK2): 0%
- %Inh (ULK3): 9%
- %Inh (VEGFR2): 0%

SMILES: O=C(Nc1cccc(-c2nn3ncccc3c2-c2ccnc(Nc3cccc(C(F)(F)F)c3)n2)c1)c1c(F)cccc1F [GSK299495]
- %Inh (TSSK3): 18%
- %Inh (TTK): 6%
- %Inh (TXK): 76%
- %Inh [1]: 22%
- %Inh [2]: 39%
- %Inh (TYRO3): 87%
- %Inh (ULK1): 0%
- %Inh (ULK2): 0%
- %Inh (ULK3): 7%
- %Inh (VEGFR2): 29%

SMILES: Cl.Oc1cccc(Nc2ccnc3cc(-c4ccncc4)ccc23)c1 [GW494601]
- %Inh (TSSK3): 6%
- %Inh (TTK): 39%
- %Inh (TXK): 97.6%
- %Inh [1]: 93.1%
- %Inh [2]: 49%
- %Inh (TYRO3): 82%
- %Inh (ULK1): 0%
- %Inh (ULK2): 0%
- %Inh (ULK3): 31%
- %Inh (VEGFR2): 95.4%

SMILES: CN(C(=O)c1ccc(-c2cc(-c3c[nH]nc3-c3ccccn3)ccn2)cc1)C1CCOCC1 [GW810083]
- %Inh (TSSK3): 33%
- %Inh (TTK): 0%
- %Inh (TXK): 0%
- %Inh [1]: 12%
- %Inh [2]: 25%
- %Inh (TYRO3): 0%
- %Inh (ULK1): 5%
- %Inh (ULK2): 14%
- %Inh (ULK3): 12%
- %Inh (VEGFR2): 0%

SMILES: O=C(c1ccc(-c2cc(-c3c[nH]nc3-c3ccccn3)ccn2)cc1)N1CCOCC1 [GW812171]
- %Inh (TSSK3): 0%
- %Inh (TTK): 0%
- %Inh (TXK): 11%
- %Inh [1]: 0%
- %Inh [2]: 21%
- %Inh (TYRO3): 0%
- %Inh (ULK1): 14%
- %Inh (ULK2): 38%
- %Inh (ULK3): 3%
- %Inh (VEGFR2): 0%

SMILES: O=C(Nc1n[nH]c2cc(-c3cccc(F)c3)ccc12)C1CC1 [SB-735464]
- %Inh (TSSK3): 9%
- %Inh (TTK): 21%
- %Inh (TXK): 14%
- %Inh [1]: 1%
- %Inh [2]: 10%
- %Inh (TYRO3): 0%
- %Inh (ULK1): 2%
- %Inh (ULK2): 12%
- %Inh (ULK3): 29%
- %Inh (VEGFR2): 12%

SMILES: COCCNC(=O)c1ccc(-c2cc(C(=O)NC3CC3)cc(F)c2C)cc1 [GW868318]
- %Inh (TSSK3): 24%
- %Inh (TTK): 0%
- %Inh (TXK): 18%
- %Inh [1]: 9%
- %Inh [2]: 33%
- %Inh (TYRO3): 21%
- %Inh (ULK1): 46%
- %Inh (ULK2): 37%
- %Inh (ULK3): 47%
- %Inh (VEGFR2): 16%

SMILES: Cc1nnc(-c2ccc3ncc(-c4ccc(S(C)=O)cc4)n3c2)o1 (centres unmarked)
- %Inh (TSSK3): 0%
- %Inh (TTK): 0%
- %Inh (TXK): 0%
- %Inh [1]: 5%
- %Inh [2]: 2%
- %Inh (TYRO3): 9%
- %Inh (ULK1): 2%
- %Inh (ULK2): 18%
- %Inh (ULK3): 5%
- %Inh (VEGFR2): 0%

SMILES: O=C(NCCNc1ccnc(Nc2ccc(F)cc2)n1)Nc1ccccc1F [GSK1379880]
- %Inh (TSSK3): 12%
- %Inh (TTK): 0%
- %Inh (TXK): 1%
- %Inh [1]: 24%
- %Inh [2]: 17%
- %Inh (TYRO3): 0%
- %Inh (ULK1): 19%
- %Inh (ULK2): 0%
- %Inh (ULK3): 28%
- %Inh (VEGFR2): 0%

SMILES: Nc1nccc(-c2c(-c3ccc(F)cc3)ncn2C2CCN(CC(F)(F)F)CC2)n1 [SB-236560]
- %Inh (TSSK3): 67%
- %Inh (TTK): 0%
- %Inh (TXK): 0%
- %Inh [1]: 14%
- %Inh [2]: 82%
- %Inh (TYRO3): 0%
- %Inh (ULK1): 0%
- %Inh (ULK2): 30%
- %Inh (ULK3): 10%
- %Inh (VEGFR2): 0%

SMILES: COc1ccc(S(=O)(=O)NC2CCN(c3cc(C)nc(Nc4cccc(C#N)c4)n3)CC2)cc1.O=C(O)C(F)(F)F [GSK1653539]
- %Inh (TSSK3): 0%
- %Inh (TTK): 0%
- %Inh (TXK): 0%
- %Inh [1]: 0%
- %Inh [2]: 6%
- %Inh (TYRO3): 0%
- %Inh (ULK1): 0%
- %Inh (ULK2): 0%
- %Inh (ULK3): 23%
- %Inh (VEGFR2): 0%

SMILES: Cl.Nc1ncnc2occ(-c3ccc(NC(=O)Nc4cc(C(F)(F)F)ccc4F)cc3)c12 [SB-707548]
- %Inh (TSSK3): 11%
- %Inh (TTK): 35%
- %Inh (TXK): 0%
- %Inh [1]: 0%
- %Inh [2]: 12%
- %Inh (TYRO3): 0%
- %Inh (ULK1): 0%
- %Inh (ULK2): 0%
- %Inh (ULK3): 19%
- %Inh (VEGFR2): 99.8%

SMILES: COc1ccc(Nc2nccc(N3CCC(NC(=O)Nc4cc(C)ccc4C)C3)n2)cc1 (centres unmarked) [GSK1379741]
- %Inh (TSSK3): 9%
- %Inh (TTK): 0%
- %Inh (TXK): 0%
- %Inh [1]: 0%
- %Inh [2]: 23%
- %Inh (TYRO3): 0%
- %Inh (ULK1): 15%
- %Inh (ULK2): 0%
- %Inh (ULK3): 12%
- %Inh (VEGFR2): 0%

SMILES: c1ccc(-c2cc(-c3c[nH]nc3-c3ccccn3)ccn2)cc1 [GW576604]
- %Inh (TSSK3): 2%
- %Inh (TTK): 0%
- %Inh (TXK): 0%
- %Inh [1]: 13%
- %Inh [2]: 26%
- %Inh (TYRO3): 0%
- %Inh (ULK1): 0%
- %Inh (ULK2): 0%
- %Inh (ULK3): 0%
- %Inh (VEGFR2): 0%

SMILES: C[C@@H](Oc1cc(-n2cnc3ccc(NC(=O)NC(C)(C)C)cc32)sc1C(N)=O)c1ccccc1Cl [GSK346294]
- %Inh (TSSK3): 21%
- %Inh (TTK): 0%
- %Inh (TXK): 0%
- %Inh [1]: 8%
- %Inh [2]: 0%
- %Inh (TYRO3): 0%
- %Inh (ULK1): 0%
- %Inh (ULK2): 0%
- %Inh (ULK3): 15%
- %Inh (VEGFR2): 3%

SMILES: O=C1Cc2cc(Nc3nc(NCc4cccc(S(=O)(=O)C(F)(F)F)c4)ncc3C(F)(F)F)ccc2N1
- %Inh (TSSK3): 9%
- %Inh (TTK): 0%
- %Inh (TXK): 4%
- %Inh [1]: 25%
- %Inh [2]: 0%
- %Inh (TYRO3): 3%
- %Inh (ULK1): 3%
- %Inh (ULK2): 26%
- %Inh (ULK3): 12%
- %Inh (VEGFR2): 0%
